Results taken from PubChem BioAssay AID925 (National Center for Advancing Translational Sciences (NCATS), 2007).
Screen size: about 65,000 compounds; about 40 (0.06%) were called active. The call rests on the fitted dose curve; in most records, active means well fitted activation curve with a large enough effect; inconclusive means small, poorly fitted or top-dose-only effect; inactive means flat fitted curve, though single readings scatter. The sample as a whole holds a higher share of actives than the screen did.

test: qHTS Assay for Modulators of Hemoglobin Beta Chain Splicing; conditions: HBB splicing reporter cell assay, EGFP reporter with mutant IVS2-654 intron; Potency: activation; series mostly up to 46.1 µM; further: 0% is about no effect
Description: NIH Chemical Genomics Center [NCGC]
NIH Molecular Libraries Screening Centers Network [MLSCN]
PI Name: Dr. Ryszard Kole
Modulation of Alternative Splicing as Therapy
Abnormal splicing is associated with a number of diseases, including cancer and genetic diseases such as cystic fibrosis, muscular dystrophy and beta-thalassemia. Alteration of disease associated splicing patterns provides a promising target for treatment. […] Mutations in the second intron of the beta-globin gene at positions are clinically relevant and cause mis-splicing which results in an out of frame gene product.
EGFP-654 and 705 HeLa Cells as screen system.
HeLa cell lines were stably transfected with a construct in which the EGFP (enhanced green fluorescent protein) cDNA was interrupted by the second intron of the beta-globin gene (IVS2-654). The ISV2 intron contains mutations which cause mis-splicing of EGFP and premature termination of EGFP which results in a nonfluorescent protein product. […] Expression of the transgene was driven by the CMV promoter. We concluded that a low molecular weight compound, which restored correct splicing of intron 2 would also generate functional EGFP protein, resulting in a fluorescent signal. Thus, the HeLa cells that express the EGFP-654 construct can be used for high throughput screening of a chemical library.
NCGC Assay Protocol Summary:
High Throughput Screening. Freshly thawed HeLa EGFP-654 cells were seeded in 5 ul of optimem media (Invitrogen) containing 2 % fetal calf serum (Hyclone) and 1x penicillin/streptomycin (Invitrogen) at a concentration of 500 cells per well in 1536-well plates. Cells were incubated overnight at 37C in 5% CO2. The next day, cells were treated with DMSO, 500 nM antisense ISV2 654 PNA control oligo, or library compound and allowed to grow at 37C in 5% CO2 for 2 days. The PNA oligo blocked the mutation site in the intron and allowed proper (wild type) splicing to occur, resulting in full length EGFP expression and also allowed for optimization of the assay parameters. Plates were read in the Acumen Explorer (TTP Labtech) using 488 nm laser excitation and 500-520 nm emission PMT filter in a 1 x […] capture mode. Fluorescnet Fluorescent objects ranging in size from […] were measured and the total peak GFP intensity for each well was used for data analysis.
Keywords: Thalassemia, beta-thalassemia, beta-globin, EGFP, ISV2 654, ISV2 705, SSO, PNA, antisense, splicing, MLSMR, MLSCN, NIH Roadmap, qHTS, NCGC

activation, inactive:
Cc1cccc(C(=O)O)c1[N+](=O)[O-], NC[C@@H]1O[C@H](O[C@@H]2[C@H](O[C@@H]3O[C@H](CO)[C@@H](COC[C@H]4O[C@@H](CN)[C@@H](O)[C@@H](O)[C@@H]4N)[C@@H]3O)[C@@H](O)[C@@H](N)C[C@H]2N)[C@@H](N)[C@H](O)[C@@H]1O, CO[C@H]1COC(=O)CCC[C@@H](C)[C@H](OC)COC(=O)[C@@H](C)NC(=O)C/C=C\[C@@H]1C 1.62% [at 9.22 µM, normalised to 500 nM splice-correcting PNA], O=C(Cl)c1ccc([N+](=O)[O-])cc1, O=C(c1ccc([N+](=O)[O-])cc1)[C@@H](Br)[C@@H](Br)c1ccnc2ccccc12 0.675% [at 9.22 µM, normalised to 500 nM splice-correcting PNA], CN(C)C(=O)c1ccc(-c2cncnc2Nc2ccccc2)cc1, Oc1cc2c(cc1O)CN(C(=S)NCCc1ccc(Cl)cc1)CCC2, CCCn1c(-c2ccc(F)cc2)nc2c(NCC3CCCN3CC)nc(C)nc21 (configuration not stated), COc1ccc(-c2nc3cnc(Oc4ccccc4)nc3n(Cc3cccs3)c2=O)cc1, CCC[C@@H]1C[C@@]1(CCC)C(NS(=O)(=O)c1cccc2cccnc12)c1ccc(Cl)cc1 (some centres not stated), CN(C)c1cc2c(Nc3ccc4c(cnn4Cc4ccccc4)c3)ncnc2cn1, O=NO, O=C(c1cccc(F)c1)N1CCC2(CCCN(Cc3ccncc3)C2)CC1, COc1ccc(OC)c([C@H](O)CNC(=O)CN)c1 1.06% [at 20.6 µM, normalised to 500 nM splice-correcting PNA], COc1ncc2nc(-c3ccc(Cl)cc3)c(=O)n(-c3ccccc3)c2n1, COC(=O)NC(c1ccccc1)[C@]1(C(C)=O)CCCC1=O (some centres not stated) 0.441% [at 9.22 µM, normalised to 500 nM splice-correcting PNA], CN1C(=O)C[C@H](c2ccccc2)C1=O 0.654% [at 20.6 µM, normalised to 500 nM splice-correcting PNA]
